LASV entry inh: Lassa virus entry inhibition | Potency, µM (doses to about 37.9 µM), hits mostly inhibitors | 300,000 tested, 1.2% active | Lassa virus pseudotype entry inhibition, cell reporter; calls by dose curve; tested in HEK293 cells; further: nearly all actives have a fitted effect of over 50% in size
Vaccinia Venus: vaccinia inhibition (Venus reporter). Vaccinia virus Venus reporter expression, fluorescence. Potency, µM (doses to about 36.5 µM), actives largely listed as inhibitors. 330,000 tested, 0.46% active. AID 720580; calls by dose curve; tested in A549 cells; further: nearly all actives have a fitted effect of over 30% in size
VACV mCherry inh: vaccinia inhibition (mCherry reporter); 310,000 tested, 0.63% active; Potency, µM (series often up to 36.5 µM), actives largely listed as inhibitors; Vaccinia virus mCherry reporter infection, fluorescence; AID 720579; calls by dose curve; tested in A549 cells; further: nearly all actives have a fitted effect of over 35% in size
HCMV antiviral: blocks human cytomegalovirus replication; AID 1259415; activity change, negative = inhibition, % at 57.5 µM; 410,000 tested, 4.5% active; HFF cells, HCMV-luciferase reporter, 72 h; stronger effect = lower value; in the data active means activity change below about -60%; inconclusive means no clear call, values can overlap the other calls; inactive means above about -39%
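Two-dose cell screen: HFF monolayers treated with compounds and infected with luciferase-expressing HCMV at 1 PFU/cell, 72 h at 37C, then lysed for luciferase measurement.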
FMDV antiviral: antivirals against foot and mouth disease virus; FMDV antiviral cell-based qHTS; Potency, µM (titrated, usually from 57.9 µM), actives largely listed as inhibitors; AID 1159524; 410,000 tested, 1.2% active; calls by dose curve; tested in HEK293T cells; further: read-out not given here; nearly all actives have a fitted effect of over 45% in size
Marburg entry inh: blocks Marburg virus binding to or entry into cells. Marburg virus pseudotyped entry inhibition, cell reporter. AID 540276. Potency, µM (doses to about 37.8 µM), usual class: inhibitors. 300,000 tested, 1.8% active; calls by dose curve; tested in HEK293 cells
Hits are given with their value; - = inactive; ? = inconclusive; . = no result given; + = active, no number; [ ] = another dose, or the depositor's remark. Most compounds without a hit are left out; they make up all but 6.5% or so of the library.

SMILES | LASV entry inh | Vaccinia Venus | VACV mCherry inh | HCMV antiviral | FMDV antiviral | Marburg entry inh
O=C(C[n+]1cccc(Br)c1)c1ccccc1 | - | - | - | - | - | -
Cc1ccc(OCC(=O)Nc2ccc3c(c2)nc(CCN2CCCCC2)n3C)cc1 | . | . | . | -72 | - | .
CCCCn1c(N)c(N(CCOC)C(=O)C2CCN(S(=O)(=O)c3ccc(F)cc3)CC2)c(=O)[nH]c1=O | - | - | - | - | - | -
N#C/C(=C\c1cccc(Oc2ccccc2)c1)C(=O)N1CCOCC1 | ? | - | - | - | 35µM | ?
C=CCNc1ncnc2c1ncn2[C@H]1CN(Cc2ccccc2)C[C@@H](COC(C)=O)O1 | . | - | - | - | - | .
O=C(Nc1cc2c3c(c1)C1CCCC1CN3CC1CCCC21)c1ccccc1 (stereo not drawn) | - | . | . | -68.8 | - | -
Oc1[nH]c2c(Cl)cc(Cl)cc2c1N=NC(=S)NCC1CCCO1 (stereo not drawn) | ? | - | - | -68 | 25µM | ?
COc1ccc(CCn2c(O)c(C=Nc3ccc(F)cc3)c(=O)[nH]c2=O)cc1OC | . | . | . | - | 31.6µM | .
Cc1ccc(NC(=S)NC(NC(=O)c2ccccc2)C(Cl)(Cl)Cl)c(C)c1 (stereo not drawn) | ? | ? | ? | -67.9 | ? | ?
COc1cccc(-c2ccc3ncnc(NCc4cccnc4)c3c2)c1 | . | . | . | -77.4 | ? | .
Cc1cc(/C=C2\C=Cc3ccccc32)ccc1N(C)C | . | - | - | . | . | .
COC(=O)C1=C(C(=O)OC)[C@@H]2N(CC=C(C)C)c3ccccc3[C@@]23CCC(=O)N(CCc2ccccn2)C3=N1 | . | . | . | . | . | -
CCc1cc(SC#N)cc(C)c1N | . | . | . | - | - | .
Cn1c(CCN2CCN(c3ccccn3)CC2)nc2cc(NC(=O)COc3ccc(Cl)cc3)ccc21 | . | . | . | -97 | 11µM | .
CCOC(=O)c1c(NC(=S)N2CCCCC2)sc2c1CCN(C(=O)OCC)C2 | - | - | - | -98 | - | ?
NC(=S)N/N=C/c1ccc(-c2cc(Cl)ccc2Cl)o1 | ? | 3.2µM | 3.2µM | - | - | ?
CCC1(C2CCN(Cc3ccoc3)CC2)NC(=O)N(CC2COc3ccccc3O2)C1=O (stereo not drawn) | . | - | - | . | - | .
Cc1cc2nc(-c3ccc(Br)cc3)cc(C(F)(F)F)n2n1 | - | - | - | - | - | -
CNC(=O)COc1ccc(Nc2nnc(-c3ccc(C)c(S(N)(=O)=O)c3)c3ccccc23)cc1 | ? | - | - | - | - | -
O=C(CSc1nc2ccccc2c2nc(-c3ccccc3)nn12)Nc1ccc(F)cc1 | - | - | - | + | - | .
COCc1c(C(=O)OCC(=O)N2c3ccccc3NC(=O)C2(C)C)oc2ccccc12 | - | . | . | - | 25µM | ?
Cc1ccc(C(=O)Nc2ccc3c(c2)C(=O)N(C)C3=O)c(C)c1 | . | - | - | ? | - | .
Cn1c(=O)n(C)c2cc([N+](=O)[O-])c(N3CCN(C(=O)c4ccccc4Br)CC3)cc21 | ? | - | - | ? | 16µM | ?
CC(C)c1ccc(NC(=O)C2Cc3c(-c4ccccc4Oc4ccccc4)ccnc3O2)cc1 (stereo not drawn) | . | - | - | -61 | - | .
COc1cccc(N2CCc3c(C)nc4ccc(Cl)cc4c32)c1 | ? | ? | - | - | ? | 11.2µM
SMILES | LASV entry inh | Vaccinia Venus | VACV mCherry inh | HCMV antiviral | FMDV antiviral | Marburg entry inh
COc1cccc(-c2nc(CS(=O)(=O)CC(=O)Nc3c(C)cccc3C)c(C)o2)c1 | . | ? | - | ? | - | -
O=C(NCc1cccnc1)Nc1ccc(F)cc1F | - | - | - | - | - | -
O=C(O)[C@@H]1CC(=O)n2c(nc3ccccc32)S1 | . | . | . | . | . | -
CCOC1OC(=O)C(Cl)=C1Nc1ccccc1C (stereo not drawn) | - | - | - | - | - | ?
Cc1ccc2[nH]c(CSc3nnc(NC(=O)COc4ccccc4)s3)cc(=O)c2c1 | - | - | - | - | - | .
COc1ccc(/C=N/Nc2cc(OC)ncn2)cc1 | 10µM | - | - | - | - | ?
O=C(C=Cc1ccc2c(c1)OCO2)C1CC1 | . | - | - | ? | - | .
OC(c1ccc(F)c(F)c1)c1nc(-c2ccc3ccccc3c2)cs1 (stereo not drawn) | . | - | - | - | - | .
CCCC(=O)N1CC(=O)Nc2ccc(C)cc2C1c1ccc(F)cc1 (stereo not drawn) | . | - | - | - | - | .
O=C(COc1ccc(Cl)cc1Cl)N/N=C1\CCCc2ccccc21 | - | - | - | - | - | -
COc1ccc(NC(=O)CCS(=O)(=O)c2cc3c(cc2C)NC(=O)CO3)cc1Cl | ? | - | - | - | - | .
O=C(Nc1ccc2c(c1)OCO2)c1csc([C@H]2C[C@H](O)[C@@H](CO)O2)n1 | . | - | - | -97.5 | - | .
c1ccc(-c2nnc(N3CCN(c4ccccn4)CC3)c3ccccc23)cc1 | ? | . | . | ? | - | -
CCN(c1ccccc1)S(=O)(=O)c1ccc(F)c(C(=O)Nc2ccc(C)cc2)c1 | ? | - | - | - | - | .
O=C(NC1CCCC1)C(c1ccc(F)cc1)N(Cc1ccc(F)cc1)C(=O)CCl (stereo not drawn) | - | - | - | -67 | ? | -
Cc1ccc2nc(N3C(=O)CNC3=S)sc2c1 | ? | - | - | -92 | - | ?
CS(=O)(=O)c1oc(-c2ccc(F)cc2)nc1S(=O)(=O)c1ccc(Cl)cc1 | ? | ? | ? | -96 | 25µM | -
CCOC(=O)/C=C/[C@@H](C)NC(=O)C(F)(F)F | . | . | . | - | . | .
O=C(NCCc1ccccc1)c1csc(C(O)Cc2ccc(F)cc2)n1 (stereo not drawn) | . | . | . | - | . | .
Cc1noc(C)c1S(=O)(=O)N(CC(=O)NCc1ccccc1Cl)c1ccc(C(C)C)cc1 | - | ? | - | -62 | - | -
CCc1nc(Cl)c(C#N)c2c1CCCC2 | - | - | - | -88 | - | ?
O=[N+]([O-])c1cc2c(cc1/C=N/n1c(-c3ccccn3)n[nH]c1=S)OCO2 | - | - | - | - | - | -
COc1ccc(CCn2c(=N)c(C(=O)NCCN3CCOCC3)cc3c(=O)n4cccc(C)c4nc32)cc1OC | . | . | . | -95 | - | .
O=[N+]([O-])c1ccc(S(=O)(=O)c2ccccc2)nc1 | . | ? | - | -98 | 35µM | .
COc1cc(OC)c(C(=O)N/N=C/c2ccoc2)cc1OC | - | - | - | -69 | - | -
SMILES | LASV entry inh | Vaccinia Venus | VACV mCherry inh | HCMV antiviral | FMDV antiviral | Marburg entry inh
CC(=O)n1cc([C@@H]2C=C(C(=O)N3CCN(Cc4ccccc4)CC3)O[C@H](OCc3ccc(CO)cc3)C2)c2ccccc21 | . | ? | - | -74 | ? | .
Cc1ccc(-n2c(C)cc(C(=O)COc3c(CO)cc(F)cc3CO)c2C)cc1C | ? | - | - | -92 | ? | ?
O=C(NCCCN1CCCC1=O)c1cccc(S(=O)(=O)Nc2ccc(F)cc2)c1 | - | - | - | - | - | -
CCOC(=O)/C(C#N)=C\c1c(OCC)n(CC)c2ccccc12 | ? | - | - | -69 | ? | ?
OCc1ccc(O)c2ncccc12 | ? | ? | . | -98 | - | ?
O=C(Nc1cccc(S(=O)(=O)N2CCCC2)c1)c1cc(-c2ccccn2)nc2ccccc12 | ? | - | - | - | - | 7.94µM

Screening data from PubChem.
